Inconclusive results are not listed. The source made the active and inactive calls. The call rests on the fitted dose curve; in most records, active means well fitted activation curve with a large enough effect; inconclusive means small, poorly fitted or top-dose-only effect; inactive means no such curve, though single readings can be large or run the other way.
These compounds were tested against Cellular tumor antigen p53 (Homo sapiens) (UniProt P04637) (assay: Primary qHTS for small molecule compounds that upregulate eGFP-tagged delta133p53alpha (in N-terminal) cells. (AID 2060322; further: nearly all actives have a fitted effect of over 75% in size;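 on activation: cells pre-induced with doxycycline then dosed without doxycycline; series mostly up to about 56 µM; 0% = DMSO vehicle and 100% = reference activator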)). Conditions: NCI-H358 eGFP-delta133p53alpha fluorescence, 24 h; activation: active compounds read high.
Procedure, shortened: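 NCI-H358 cells pre-induced 24 h with 10 ng/ml doxycycline for eGFP-delta133p53alpha, plated dox-free and exposed 24 h at 37C to titrated compounds. Fixed, Hoechst-stained; gated GFP peak intensity by laser scanning cytometry, normalized to DMSO (0%) and 57.5 uM 5-azacytidine (100%).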
Potency means the concentration at half of the fitted maximal effect.

Chain of Cellular tumor antigen p53 (Homo sapiens) (P04637 whole entry, looked up): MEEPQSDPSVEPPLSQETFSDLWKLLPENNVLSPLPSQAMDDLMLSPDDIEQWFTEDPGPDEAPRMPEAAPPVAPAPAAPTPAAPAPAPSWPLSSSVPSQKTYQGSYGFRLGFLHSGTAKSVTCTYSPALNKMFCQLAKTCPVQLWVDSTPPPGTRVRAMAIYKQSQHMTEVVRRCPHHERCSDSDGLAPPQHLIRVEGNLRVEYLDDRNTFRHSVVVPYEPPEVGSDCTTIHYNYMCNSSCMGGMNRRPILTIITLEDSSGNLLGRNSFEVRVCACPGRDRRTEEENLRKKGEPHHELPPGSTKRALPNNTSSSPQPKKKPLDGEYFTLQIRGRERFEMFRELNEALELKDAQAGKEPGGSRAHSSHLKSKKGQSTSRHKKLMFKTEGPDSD

SMILES	Potency	activation
CO[C@H]1/C=C\O[C@@]2(C)Oc3c(C)c(O)c4c(O)c(c(C=NN5CCN(C6CCCC6)CC5)c(O)c4c3C2=O)NC(=O)C(C)=CC=C[C@H](C)[C@H](O)[C@@H](C)[C@@H](O)[C@@H](C)[C@H](OC(C)=O)[C@H]1C	24.3 µM (active)	–
CNC(=O)c1cccc(-c2ccc3c(N4CCOC[C@H]4C)nc(N4CCOC[C@H]4C)nc3n2)c1	–	19.5% (inactive)
O=[N+]([O-])c1cccc(S(=O)(=O)NCCNS(=O)(=O)c2cccc([N+](=O)[O-])c2)c1	–	24.3% (inactive)
CCc1c(C(=O)Nc2cc(S(=O)(=O)N(CC)CC)ccc2O)[nH]c(C)c1C(C)=O	–	-38% (inactive)
COc1ccc(-c2cc(=O)c3c(O)cc(O[C@@H]4O[C@H](CO[C@@H]5O[C@@H](C)[C@H](O)[C@@H](O)[C@@H]5O)[C@@H](O)[C@H](O)[C@@H]4O)cc3o2)cc1O	–	-19% (inactive)
Cc1ncc(Cl)cc1NCc1ccc(C(=O)N[C@@H](CC2CCCC2)C(=O)NC2CC2)s1	–	-39.1% (inactive)
N#CC(=C(N)Sc1ccccc1N)C(C#N)=C(N)Sc1ccccc1N	17.2 µM (active)	–
OC[C@H]1O[C@@H](Oc2ccc(O)cc2)[C@H](O)[C@@H](O)[C@H]1O	–	-6.58% (inactive)
CCN(CC)C(=O)N1CCN(C)CC1	–	-2.51% (inactive)
CON=C(C(=O)N[C@@H]1C(=O)N2C(C(=O)O)=C(Cn3ccc(=N)n3CCO)CS[C@H]12)c1csc(N)n1	–	23.9% (inactive)
COC(=O)c1c(Cl)c(Cl)c(C(=O)OC)c(Cl)c1Cl	–	-11.7% (inactive)
Nc1ncnc2c1ncn2[C@@H]1O[C@@H](CO)[C@H](O)[C@H]1O	–	-9.84% (inactive)
CCCc1c2oc(C(=O)O)cc(=O)c2cc2c(=O)cc(C(=O)O)n(CC)c12	–	-10% (inactive)
CCC(C=C[C@@H]1OC(=O)C=C[C@H]1C)=C[C@H](C)CC=CC(C)=C[C@@H](C)C(=O)[C@@H](C)[C@H](O)[C@@H](C)CC(C)=CC(=O)O	0.287 µM (active)	–
C=C1C(=CC=C2CCCC3(C)[C@@H]([C@H](C)C=CC=CC(O)(CC)CC)CC[C@@H]23)C[C@@H](O)C[C@@H]1O (stereo partly drawn)	–	-6.37% (inactive)
COc1cc(C(C)C)c(Oc2cnc(N)nc2N)cc1I	–	3.67% (inactive)
C[C@@H](c1ncncc1F)C(O)(Cn1cncn1)c1ccc(F)cc1F (stereo partly drawn)	–	-2.82% (inactive)
O=C1[C@H]2CCCC[C@H]2C(=O)N1CCCCN1CCN(c2nsc3ccccc23)CC1	–	10.7% (inactive)
CC=C(C)C(=O)O[C@H]1C(C)=C[C@]23C(=O)[C@@H](C=C(CO)[C@@H](O)[C@]12O)[C@H]1[C@@H](C[C@H]3C)C1(C)C	–	20.2% (inactive)
CN(N=O)C(=O)N[C@H]1C(O)OC(CO)[C@@H](O)[C@H]1O (stereo partly drawn)	–	25.8% (inactive)
C=CCc1ccc(O)c(OC)c1	–	15.1% (inactive)
Cc1cc(CC(=O)O)c(C)n1-c1ccc(Cl)cc1	–	5.86% (inactive)
O=C(CCN1CCN(CCO)CC1)N1c2ccccc2Sc2ccc(C(F)(F)F)cc21	–	-5.08% (inactive)
CC[C@]12C=CCN3CC[C@@]4(c5cc([C@@]6(C(=O)OC)C[C@H]7C[C@@H](C(C)(F)F)CN(Cc8c6[nH]c6ccccc86)C7)c(OC)cc5N(C)[C@H]4[C@@](O)(C(=O)OC)[C@H]1OC(C)=O)[C@@H]32	–	-7.99% (inactive)
COc1cc(C)c(Cc2cnc(N)nc2N)cc1OC	–	-6.69% (inactive)
COc1ccc(C(C)=O)c(O)c1	–	14.5% (inactive)
Clc1ccccc1-c1nc(-c2ccncc2)no1	–	11.7% (inactive)
CC(C)NCCCC1(C(N)=O)c2ccccc2-c2ccccc21	–	4.18% (inactive)

Reference: PubChem BioAssay (NCATS)
